Experimental data published in PubChem BioAssay AID463082 (The Scripps Research Institute Molecular Screening Center, 2010).
Hit rate of the full screen: of about 330,000 compounds, about 4,900 (1.5%) were called active. The list comes from a sample in which actives are over-represented; it also holds similar structures and randomly drawn compounds. Values without a mark were called inactive.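 Rule for the calls: active = inhibition above the mean inhibition across the screen plus 3 SD (cut at about 25% in these data); inactive = the rest.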

molecular target: Platelet-activating factor acetylhydrolase (Homo sapiens) (UniProt Q13093); test: inhibition of plasma PAF acetylhydrolase – biochemical, fluorescence polarization, human, primary screen (AID 463082); settings: recombinant pPAFAH, FP-rhodamine probe fluorescence polarization; at 3.39 µM; stronger effect = higher value;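 note: inhibitors block binding of the rhodamine activity-based probe so polarization drops; 0% = enzyme with DMSO and 100% = wells lacking pPAFAH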
Sequence (Q13093 whole entry, looked up): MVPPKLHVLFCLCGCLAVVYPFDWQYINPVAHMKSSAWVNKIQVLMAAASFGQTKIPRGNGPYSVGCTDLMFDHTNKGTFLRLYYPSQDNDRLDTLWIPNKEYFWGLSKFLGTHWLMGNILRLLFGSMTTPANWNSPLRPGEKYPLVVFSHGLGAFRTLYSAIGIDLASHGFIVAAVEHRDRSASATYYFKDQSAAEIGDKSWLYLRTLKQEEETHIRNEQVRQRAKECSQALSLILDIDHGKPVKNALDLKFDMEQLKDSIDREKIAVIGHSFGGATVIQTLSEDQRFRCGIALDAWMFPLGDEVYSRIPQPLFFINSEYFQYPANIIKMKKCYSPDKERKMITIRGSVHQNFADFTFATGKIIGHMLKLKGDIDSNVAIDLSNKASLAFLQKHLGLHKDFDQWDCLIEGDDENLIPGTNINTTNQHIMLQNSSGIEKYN

Point of comparison: `CCOc1cccc2c1OC1(CCCCC1)N1N=C(c3cccnc3)CC21` (stereo not given), inhibition 8.14%. Against it:
- CC(=O)c1c(C)[nH]c(C(=O)COC(=O)c2cccc(S(=O)(=O)N(C)c3ccccc3)c2)c1C — lower, -1.03%
- Cc1ccc(C)c(NC(=O)CCC(=O)NNC(=O)c2cccs2)c1 — lower, 4.49%
- CC1(C)CC(=O)C/C(=N\NC(=O)c2cccs2)C1 — lower, 1.45%
- O=C(Nc1ccc(-c2ccc3nncn3n2)cc1)C1CCCCC1 — lower, 3.72%
- O=C(Nc1ccc(Br)cc1)c1cc(S(=O)(=O)Nc2ccccn2)ccc1Cl — lower, 4.67%
- Cc1ccc(-c2noc(CSc3nnc(-c4ccccc4)n3C)n2)cc1 — lower, 2.63%
- Fc1ccc(-n2c(Cc3ccccc3)nnc2SCc2nc(-c3ccc(Cl)cc3)no2)cc1 — higher, 8.28%
- Cc1c(S(=O)(=O)NCc2ccccc2)c(=O)n(C)c(=O)n1C — lower, 3.56%
- Cc1ccc(N(C(=O)CNC(=O)c2ccco2)C(C(=O)NC2CCCC2)c2ccncc2)cc1 (stereo not given) — lower, 3.58%
- Cn1c(SCC(=O)Nc2ccc(N3CCOCC3)cc2)nnc1C(F)(F)F — lower, -4.91%
- Cc1c(C)c2ccc(OCC(=O)N3CCC(C(=O)O)CC3)c(C)c2oc1=O — lower, -1.32%
- CCN(CC)S(=O)(=O)c1ccc(N2CCOCC2)c(NC(=O)C2COc3ccccc3O2)c1 (stereo not given) — lower, 1.62%
- COc1cccc(/C=C2\Sc3ccc(C(=O)NCC4CCCO4)cc3N(C)C2=O)c1 (stereo not given) — higher, 8.27%
- CCC(=O)c1ccc(OCC(=O)Nc2ccc(N3CCCCC3)cc2)cc1 — lower, 3.34%
- Cc1cc(C)cc(OCC(=O)Nc2ccc(N3CCOCC3)cc2N2CCOCC2)c1 — lower, 4.92%
- Cn1c(CCC(=O)OCC(=O)NCc2ccccc2Cl)nc(=O)c2ccccc21 — lower, 1.56%
- S=C(NCC1CCCO1)N1CCN(c2ccc(Cl)c(Cl)c2)CC1 (stereo not given) — higher, 14.9%
- S=C(NCCc1ccccc1)NCC1CCCO1 (stereo not given) — lower, 3.38%
- CN(C)c1nccc(NCc2ccccc2)c1C#N — lower, 5.61%
- COc1ccccc1NC(=O)Nc1nnc(Cc2ccc(F)cc2)s1 — lower, 1.88%
- O=C(C1CC(=O)N(c2ccc(Br)cc2)C1)N1CCCC1 (stereo not given) — lower, 2.26%
- Cc1cc(NC(=O)C(C)N2C(=O)c3ccccc3S2(=O)=O)no1 (stereo not given) — lower, 5.49%
- O=c1c2c(-c3ccccc3)ccnc2[nH]n1-c1ccccc1 — higher, 16.9%
- COc1ccc(-n2cc(-c3ccccc3)c3c(=S)nc[nH]c32)cc1 — higher, 16.5%
- COc1cc(CCC(=O)Nc2ccncc2Cl)cc(OC)c1OC — lower, 3.7%
- O=C(Cc1ccc(Br)cc1)NCCc1ccccc1 — lower, -2.54%
- O=C(NCCCO)/C(=C\C=C\c1ccccc1)NC(=O)c1ccccc1Cl — lower, 5.51%
- COc1ccc(CC(=O)Nc2nc(-c3ccc(F)c(F)c3)cs2)cc1OC — lower, -1.93%
- COc1ccc(OC)c(-c2csc(NC(=O)COC(=O)C3CC3)n2)c1 — lower, 5.42%
- CC1C(=O)Nc2ccc(S(=O)(=O)N3CCN(c4ccccc4F)CC3)cc2NC1=O (stereo not given) — lower, 7.62%
- Cc1ccc(S(=O)(=O)Oc2ccc(/C=N/NC(=O)c3c(Cl)cnn3C)cc2)cc1 — lower, 4.46%
- COc1nc(Oc2ccc(=O)n(C)n2)nc(N(C)C)n1 — lower, 1.86%
- CCn1nc(C)c(NC(=O)/C=C/c2ccc(OC)c(COc3ccc(Br)cc3)c2)c1C — lower, 7.11%
- CCS(=O)(=O)c1ccc(-c2cccc(NC(=O)c3ccc(Br)o3)c2)nn1 — lower, -0.56%
- CCOc1ccc(S(=O)(=O)Nc2ccc(C(=O)NCCCN3CCCC3=O)cc2)cc1 — lower, -4.42%
- O=C(NCCCN1CCCC1=O)c1cccc(S(=O)(=O)NCc2ccccc2)c1 — lower, 5.61%
- CC(C)(C)OC(=O)C[C@H]1C/C=C\C[C@@H](CC(=O)N[C@H](CO)Cc2ccccc2)C(=O)NC[C@@H](c2ccccc2)OC1=O — lower, 1.87%
- CC(=O)Nc1ccc(NC(=O)C2CCCN(S(=O)(=O)c3ccc(Cl)cc3)C2)cc1 (stereo not given) — lower, 0.93%
- CC(Oc1ccc(F)cc1F)C(=O)/C=C/N(C)C (stereo not given) — lower, 0.46%
- O=C(CN1C(=O)NC2(CCCCC2)C1=O)N1CCN(C(=O)c2cccs2)CC1 — lower, 2.46%
- CC1=C(/C=C/C(C)=C/C=C/C(C)=C/C=C/C=C(C)/C=C/C=C(C)/C=C/C2=C(C)CCCC2(C)C)C(C)(C)CCC1 — higher, 18.3%
- CCOC(=O)NNc1cc(C(F)(F)F)ccn1 — lower, 3.11%
- NC(=O)c1ccsc1NC(=O)COC(=O)COc1ccc(C=O)cc1 — lower, 7.9%
- CCc1ccc(-c2nn(-c3ccccc3)cc2CSC(=N)N)cc1 — lower, 3.9%
- Oc1ccc2ccccc2c1N=Nc1nccs1 — higher, 17.6%
- O=C(NCc1cccc(Cl)c1)C1CCN(c2nnc(N3CCCC3=O)s2)CC1 — lower, 3.53%
- CC(C)n1c(=S)[nH]c2cc(C(F)(F)F)ccc21 — lower, 3.35%
- Cc1ccc(CNC(=O)CSc2nnc3c(n2)[nH]c2ccc(F)cc23)cc1 — lower, 3.4%
- Cc1ccn2c(=O)nc(SCC(=O)NCc3ccc4c(c3)OCO4)nc2c1 — higher, 10.4%
- Cc1ccc(C2SCC(=O)N2c2ccccc2)cc1 (stereo not given) — lower, 2.44%
- Cc1ccc(/C=N/NC(=S)Nc2cccc(S(=O)(=O)N(C)C)c2)o1 — lower, 6.2%
- O=C(N/N=C\c1cccnc1)c1cc(-c2ccccc2)nc2c(Cl)cccc12 — lower, -1.21%
- O=C(N/N=C/c1cccnc1)c1ccc(NC(=O)c2ccc(F)cc2)cc1 — lower, -2.91%
- O=C(NN=Cc1ccc(N2CCOCC2)cc1)c1cc2ccccc2cc1O — higher, 23.5%
- Cc1nnc(SCC(=O)N(C(C)C)C(C)C)nc1C — lower, 0.01%
- CCCCOc1ccc(NC(=O)[C@@H]2CCCN2C(=O)C2CCN(S(=O)(=O)c3ccc(C)cc3)CC2)cc1 — higher, 11.9%
- O=C(OCCO)c1cc(Cl)c(C(=O)OCCO)cc1Cl — lower, 1.07%
- CCC1(CC)C(=O)C2=C3C1[C@H](C(=O)OC)C=C(C(=O)OC)C[C@H]3[C@H]1C(=O)N(Cc3ccccc3)C(=O)[C@H]1[C@H]2C (stereo not given in full) — higher, 9.48%
- CCC(C(=O)OCC(=O)Nc1ccc(C(=O)Nc2ccc(OC)cc2)cc1)c1ccccc1 (stereo not given) — lower, 2.28%
- CN(CC(=O)Nc1ccc(OC(F)F)cc1)S(=O)(=O)/C=C/c1ccccc1 — lower, 5.82%
- COc1ccc2sc(-c3ccc(N(C)C)cc3)c(C#CCO)c2c1 — higher, 17.2%
- COc1ccc(-c2cc(=O)oc3cc(OCC(=O)N(C)C4CCS(=O)(=O)C4)ccc23)cc1 (stereo not given) — lower, 2.24%
- Cc1cc(C)c2nc(SCC(=O)N(C)C3CCS(=O)(=O)C3)cc(C)c2c1 (stereo not given) — lower, 4.97%
- Cc1ccccc1NC(=O)CCNS(=O)(=O)c1ccc2[nH]c(=O)oc2c1 — lower, 0.18%
- Cc1ccc(C2(C(F)(F)F)N=C3Sc4cc(C)cc(C)c4N3C(=O)N2)cc1 (stereo not given) — lower, 2.43%
- Cc1nn(C(C)CC(=O)O)c(C)c1C (stereo not given) — lower, 1.08%
- Cc1ccc(NC(=O)CN2CCCCC2)c2c1CC(C)(C)O2 — lower, 1.85%
- CC/C(=N\NC(=O)c1ccccc1Cl)c1ccc(Br)s1 — lower, 2.32%
- COC(=O)c1onc(-c2c(OC)cc(OC)cc2OC)c1C(=O)OC — lower, -0.73%
- Cc1ccc(S(=O)(=O)NCC(=O)NNC(=O)c2ccc(Br)cc2)cc1C — lower, -3.03%
- CN(C)S(=O)(=O)c1ccc(N2CCCC2)c(C(=O)Nc2cccc(F)c2)c1 — lower, -2.43%
- Cc1ccccc1OCC(=O)NNC(=O)c1cc(S(=O)(=O)N(C)C)ccc1N1CCCC1 — lower, -0.66%
- Cc1ccccc1CN1C[C@@H]2C[C@@H](c3cn(C)nc3-c3ccccc3)N3CCC[C@@]23C1=O — lower, 8.05%

For `Cc1ccc(C)c(NC(=O)CCC(=O)N/N=C2/CC(=O)CC(C)(C)C2)c1`, the inhibition was 34.2% (active).
`Cc1ccc(-c2noc(CSc3nnc(-c4ccncc4)n3-c3ccc(F)cc3)n2)cc1` was tested, and the inhibition was 61.4% (active).
`Cc1c(CC(=O)N2CCN(C(=O)C3COc4ccccc4O3)CC2)c(=O)oc2c(O)c(O)ccc12` (stereo not given) was tested, and the inhibition was 80.7% (active).
For `Cc1cc(N2CCCC2)ccc1NC(=O)COc1ccc(Cl)cc1`, the inhibition was 27.4% (active).
With `Oc1c(Br)cc(/C=N/NC(=S)NCC2CCCO2)cc1Br` (stereo not given) the inhibition was 35.5% (active).
`O=c1[nH]cnc2c1c(-c1ccccc1)cn2-c1ccc(F)cc1` was tested, and the inhibition was 29.6% (active).
`COc1ccc(OC)c(Nc2nc(-c3ccc(O)c(O)c3)cs2)c1` was tested, and the inhibition was 49.9% (active).
`O=C(NCCCN1CCCC1=O)c1ccc(S(=O)(=O)Nc2ccccc2)cc1` was tested, and the inhibition was 28.1% (active).
In the case of `CCCCCCCCCCCCCCCC(=O)OC/C=C(C)/C=C/C=C(C)/C=C/C1=C(C)CCCC1(C)C`, the inhibition was 25.7% (active).
With `Oc1ccc(N=Nc2nccs2)c(O)c1` the inhibition was 37.2% (active).
In the case of `Cc1ccn2c(=O)nc(SCC(=O)NCc3ccc(F)cc3)nc2c1`, the inhibition was 26.8% (active).
`O=C(N/N=C/c1cccnc1)c1cc2ccccc2cc1O` was tested, and the inhibition was 58% (active).
`Cc1ccc(/C=N/NC(=O)c2cc3ccccc3cc2O)o1` was tested, and the inhibition was 57.2% (active).
For `COc1ccc(NC(=O)COC(=O)c2ccc(NS(=O)(=O)/C=C/c3ccccc3)cc2)cc1`, the inhibition was 33.1% (active).
In the case of `COc1ccc2c(-c3ccccc3)cc(SCC(=O)N(C)C3CCS(=O)(=O)C3)nc2c1` (stereo not given), the inhibition was 34% (active).
With `CN(C)S(=O)(=O)c1ccc(N2CCCC2)c(C(=O)NCc2ccccc2)c1` the inhibition was 27.1% (active).
